Compound activity (PubChem)
Platelet DG rel – inhibitors of platelet dense granule secretion, primary screen, cell-based, MLPCN, human platelets; inhibition, %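 (compounds screened at 7.5 µM in platelet-rich plasma)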; human platelet-rich plasma, SFLLRN dense granule ATP release, luminescence; 0.22% of 300,000 active;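 active = mean replicate score, as percent of positive control, at or above 50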
TROY NFkB inh – inhibitors of TROY-driven NF-kB signaling, primary screen, Q293 LMP1-TROYcd cells, NF-kB luciferase, uHTS; Q293 LMP1-TROYcd NF-kB luciferase reporter, 4 h; inhibition, % at 10 µM; 0.98% of 360,000 active;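 active = compounds whose plate-normalised and pattern-corrected inhibition of the luciferase reporter signal at the single screening dose is 50% or more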
PPC-1+TRAIL kill – compounds killing PPC-1 cancer cells with TRAIL present, primary screen, TRAIL potentiator project, ATPLite luminescence, uHTS; PPC-1 cells + TRAIL, ATPLite viability luminescence; cell killing (% activity), % at 4 µM or 5 µM; 0.41% of 220,000 active; AID 1443, 2008;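 active = cell killing above 50% in the first pass at 4 µM, then a duplicate retest at 5 µM averaging 50% or more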
TRAIL sens C8 – viability loss with TRAIL in NB7+C8 cells, primary screen, TRAIL sensitizer project, cell-based, ATPlite luminescence; inhibition (viability loss, TRAIL sensitization), % at 10 µM; 1% of 360,000 active;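 active = compounds causing at least 50% loss of cell viability in the single-dose screen, relative to plate controls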
TWEAK Fn14 block – inhibitors of TWEAK-Fn14 signaling, primary screen, luciferase reporter cells, uHTS. TWEAK-stimulated Fn14 reporter cells, luciferase luminescence, 8 h. inhibition, % at 10 µM. 2% of 360,000 active; in the data active = inhibition above about 50%
HSP90 refold inh – HSP90 inhibitors, primary screen, cell lysate, luminescence; inhibition, % at 5.6 µM; Rabbit reticulocyte lysate, luciferase refolding luminescence, 3 h; 0.91% of 290,000 active;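 active = inhibition above the screen-wide mean plus 3 SD, computed separately per campaign, cut at about 16% in these data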;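 note: inhibitors lower the luminescence because luciferase stays unfolded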
Numbers stand for hits; i = inactive; ? = inconclusive; nt = not tested or not shown. Compounds with a hit are over-represented: about 3.5% of the library has one in this group of screens.

SMILES	Platelet DG rel	TROY NFkB inh	PPC-1+TRAIL kill	TRAIL sens C8	TWEAK Fn14 block	HSP90 refold inh
Cc1cc(C)c(Cc2c(C)nc3c(C(=O)NCc4ccco4)cnn3c2C)c(C)c1	i	88	i	i	73	i
O=C1C(=O)N(CC2CCCO2)C(c2ccco2)/C1=C(/O)c1ccc(F)cc1 (stereo not given)	i	i	i	i	i	i
c1ccc(OCCn2cnc3ccccc32)cc1	i	i	i	i	i	i
O=C1CCCN1CCCNc1ncccc1[N+](=O)[O-]	i	i	nt	i	i	i
COCCn1c(COc2ccc(C)cc2)nc2ccccc21	i	nt	i	i	65	i
O=C(CSc1nc2ccccc2[nH]1)NC1CCCc2ccccc21 (stereo not given)	i	i	i	i	i	i
Cc1[nH]nc(C(F)(F)F)c1N=NN1CCOCC1	nt	i	nt	77.6	i	nt
CC(C)Oc1cc(F)ccc1-c1cc(C(=O)Nc2cccc(C(F)(F)F)c2)[nH]n1	nt	55	nt	i	70	nt
Cc1ccc(-c2nc(-c3ccncc3)no2)cc1Cl	i	i	nt	i	i	i
COc1ccc(/C=C2/SC(=S)N(Cc3ccccc3)C2=O)cc1O	i	i	nt	i	i	i
Cc1ccc(S(=O)(=O)NCC(=O)N(CC(=O)NCc2ccco2)Cc2ccco2)cc1	i	i	i	i	i	i
Cc1ccc(C(=O)N/C(=C/c2ccc(Cl)cc2)C(=O)NCC2CCCO2)cc1 (stereo not given)	i	i	i	i	77	i
CC1CCc2c(sc3nc(C(C)(C)C)nc(N4CCN(C(=O)CCl)CC4)c23)C1 (stereo not given)	i	i	nt	94	i	i
Cc1ccc(C(=O)N/C(=C\c2ccc(-c3ccccc3[N+](=O)[O-])o2)C(=O)NCCCN(C)C)cc1	i	i	nt	49	i	i
CCCCN1CC(C)(C)Oc2cccc(F)c2S1(=O)=O	nt	i	nt	i	i	nt
O=C(NCc1nc2ccccc2[nH]1)C1=C[C@H](c2csc3ccccc23)C[C@H](OCc2ccc(CO)cc2)O1	i	i	i	i	55.3	nt
Cc1cccc(-n2ncc3c(NC(C)C)ncnc32)c1	i	i	i	66	i	i
O=C(CNC(=O)c1cccs1)c1ccc(Cl)cc1	i	i	nt	i	i	i
CC1=CC(c2ccc(Cl)cc2)n2nc(NC(=O)CCC(=O)O)nc2N1 (stereo not given)	i	i	i	i	i	i
O=c1cc(-c2ccccc2)[nH]n1-c1ccccc1	nt	53	nt	i	i	nt
CCc1cc2c(=O)nc3n(c2s1)Cc1ccccc1/C3=C(/O)c1ccc(F)cc1	i	i	i	i	100	i
CCn1nnc(NC(=O)c2cccnc2)n1	?	i	i	i	i	i
N#Cc1ccccc1NC(=O)c1ccc2c(Cl)c3c(nc2c1)CCCC3	i	i	i	i	i	i
O=C(C(=O)c1cc(Br)ccc1O)c1cc(Br)ccc1O	nt	66	nt	i	i	nt
CC(C)CN(CC(C)C)C(=O)CN1C(=O)NC2(CCc3ccccc3C2)C1=O (stereo not given)	i	i	nt	i	i	i
SMILES	Platelet DG rel	TROY NFkB inh	PPC-1+TRAIL kill	TRAIL sens C8	TWEAK Fn14 block	HSP90 refold inh
Cc1cccnc1NC(=O)c1sc2ccccc2c1Cl	i	i	nt	54	i	i
CC1(C(=O)NCc2ccc(Cl)cc2)CCN1C(=O)c1cccc(F)c1 (stereo not given)	nt	i	nt	i	i	nt
O=C(CSc1nccc(=O)[nH]1)Nc1cccc2ccccc12	i	i	nt	i	50.3	i
O=C(CCn1c2c(c3ccccc31)CCCC2)NNC(=O)c1ccccc1Cl	i	i	i	i	65	i
Cc1ccc(NC(=O)COC(=O)c2ccc3ncsc3c2)c(C)c1	nt	i	nt	i	i	nt
CC(Sc1nn(-c2ccc(F)cc2)c(=S)s1)C(=O)c1c(N)n(C)c(=O)n(C)c1=O (stereo not given)	i	i	nt	i	i	nt
CC(=O)Nc1ccc2nc(NC(=O)c3ccco3)sc2c1	i	i	nt	i	i	i
CCOC(=O)C1(CCOC)CCN(C2C3CC4CC(C3)CC2C4)CC1 (stereo not given)	i	i	i	i	i	i
CC(CC(=O)N1CCN(c2cccc(Cl)c2)CC1)S(=O)(=O)c1ccc2c(c1)NC(=O)CO2 (stereo not given)	i	i	nt	i	59	i
CN(C(=O)c1nn(C)c2c1CSc1ccccc1-2)c1ccc(F)cc1	i	i	nt	i	i	i
O=C(CC[C@H]1O[C@@H](n2cnc3c(NC(=O)c4ccccc4)ncnc32)[C@H](O)[C@@H]1O)N[C@@H](CO)Cc1c[nH]c2ccccc12	nt	i	nt	i	i	nt
O=Nc1c(-c2c(O)[nH]c3cc(Br)ccc23)[nH]c2ccccc12	i	69	nt	84	91	i
O=C1C(Cl)=C(NCCCO)C(=O)c2ccccc21	i	i	i	i	i	i
Cc1ccc(C(=O)Nc2nnc(-c3ccncc3)o2)cc1	i	i	i	i	i	i
COc1cccc(-c2ccc(=O)n(CC(=O)Nc3ccc(S(=O)(=O)NCC(C)C)cc3)n2)c1	i	nt	i	nt	nt	i
CSc1nnc(NC(=O)c2nc(S(=O)(=O)Cc3cccc(C)c3)ncc2Cl)s1	i	i	nt	84	94	i
CCc1ccccc1NC(=S)Nn1cnnc1	nt	i	nt	i	i	i
Nc1[nH]c(C(=O)c2ccccc2)c(-c2ccc(Br)cc2)c1C(=O)c1cccs1	nt	i	nt	i	i	nt
O=C(NCc1ccc2c(c1)OCO2)c1nc(S(=O)(=O)Cc2ccccc2F)ncc1Cl	i	76	nt	i	79	i
CSCCNC(=O)C1(C)CCN1C(=O)c1sccc1C (stereo not given)	nt	i	nt	i	i	nt
O=C(O)CC1NC(=O)N(C2CCCCC2)C1=O (stereo not given)	i	i	i	i	i	i
S=c1[nH]nc(-c2ccncc2)n1/N=C/C(Cl)=C\c1ccccc1	i	i	i	i	81	i
COc1ccccc1CNc1nc(NCc2ccccc2)nc2ccsc12	nt	50	nt	i	i	nt
COc1ccc(-c2nc(CN3CCCCC3CCc3ccccn3)c(C)o2)cc1 (stereo not given)	i	i	i	i	i	i
CCOc1ccc(NC(=O)CN2C(=O)NC(C)(c3ccc4c(c3)OCCCO4)C2=O)cc1OCC (stereo not given)	nt	i	nt	i	i	nt
SMILES	Platelet DG rel	TROY NFkB inh	PPC-1+TRAIL kill	TRAIL sens C8	TWEAK Fn14 block	HSP90 refold inh
O=C(N/N=C/c1cccc(Oc2ccc([N+](=O)[O-])cc2[N+](=O)[O-])c1)c1cncc(Br)c1	i	59	i	i	i	i
CCn1cc(C(=O)NCc2ccccc2)c(=O)c2cc(F)c(N3CCN(C(=O)c4ccco4)CC3)cc21	i	i	i	i	68	i
Cc1cc(CN2CCCC(CNC(=O)c3ccc(F)cc3)C2)cc(C)c1O (stereo not given)	i	i	i	i	i	i
c1ccc(N2CC3CCc4ccccc4C3=N2)cc1 (stereo not given)	i	i	i	i	i	i
Cc1nc2ccccc2n1CC(O)COc1ccccc1Cl (stereo not given)	i	i	i	i	54	i
COc1cccc(CN(C(=O)Cc2c[nH]c3ccccc23)C(C(=O)NC2CCCCC2)c2cccs2)c1 (stereo not given)	i	i	i	i	53	i
